# Screening results deposited in PubChem BioAssay by National Center for Advancing Translational Sciences (NCATS).
# HCMV inh: blocks human cytomegalovirus replication. HFF cells, HCMV-luciferase reporter, 72 h; hits give low values. activity change, negative = inhibition, % at 57.5 µM. actives 4.5% (n = 410,000); in the data active = activity change below about -60%; inconclusive = no clear call, values can overlap the other calls; inactive = above about -39%
#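 Inhibition of viral replication was scored as loss of reporter luminescence in HFFs infected with HCMV-luciferase (MOI 1 PFU/cell) for 72 h; compounds tested at 2 doses, normalized to buffer and Salinomycin controls.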
# HCV inhibitor: inhibitors of hepatitis C virus infection | Huh7.5.1 HCVcc-Cre infection, luciferase reporter, 44 h | Potency, µM (highest dose often 41.8 µM), inactives show at the top dose activity change, negative = inhibition, actives largely listed as inhibitors | actives 3.4% (n = 340,000); also: potency is read from the fitted curve at half-maximal effect
#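 Antiviral activity was scored by luciferase reporter output from cells infected with HCVcc-Cre (~0.5 moi) in presence of compound, 44 h infection period, cells seeded 1,000/well 4 h prior.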
# FMDV antiviral: blocks foot and mouth disease virus; actives 1.2% (n = 410,000); FMDV antiviral cell-based qHTS; Potency, µM (series often up to 57.9 µM), for the others: at the highest dose activity change, negative = inhibition, actives largely listed as inhibitors; calls by dose curve; tested in HEK293T cells; also: read-out not given here; potency is read from the fitted curve at half-maximal effect; nearly all actives have a fitted effect of over 45% in size
# MARV entry inh: Marburg virus entry inhibition; Marburg virus pseudotyped entry inhibition, cell reporter; Potency, µM (series often up to 37.8 µM), for the others: at the highest dose activity change, negative = inhibition, actives largely listed as inhibitors; actives 1.8% (n = 300,000); calls by dose curve; tested in HEK293 cells; also: potency is read from the fitted curve at half-maximal effect
# Lassa entry inh: inhibitors of Lassa virus binding or cell entry. AID 540256. Lassa virus pseudotype entry inhibition, cell reporter. Potency, µM (titrated, usually from 37.9 µM), without a hit: at the highest dose activity change, negative = inhibition, most hits filed as inhibitors. actives 1.2% (n = 300,000); calls by dose curve; tested in HEK293 cells; also: potency is read from the fitted curve at half-maximal effect; nearly all actives have a fitted effect of over 50% in size
# FBPA Giardia inh: Giardia lamblia aldolase inhibition; A8B2U2; purified Giardia FBPA; Potency, µM (doses to about 59.6 µM), without a hit: top-dose activity, negative = inhibition, hits mostly inhibitors; actives 0.71% (n = 290,000); AID 2451; also: potency is read from the fitted curve at half-maximal effect; nearly all actives have a fitted effect of over 55% in size
# Target sequence (A8B2U2 whole entry, looked up): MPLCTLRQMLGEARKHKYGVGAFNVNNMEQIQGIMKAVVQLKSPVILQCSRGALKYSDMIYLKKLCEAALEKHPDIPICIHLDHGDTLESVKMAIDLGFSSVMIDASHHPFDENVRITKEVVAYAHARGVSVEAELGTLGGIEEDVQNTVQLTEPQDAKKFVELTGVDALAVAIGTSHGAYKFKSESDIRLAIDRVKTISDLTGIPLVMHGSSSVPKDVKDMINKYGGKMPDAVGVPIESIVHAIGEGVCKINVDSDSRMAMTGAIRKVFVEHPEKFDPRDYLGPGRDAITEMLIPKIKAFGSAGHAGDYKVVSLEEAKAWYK
#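 Giardia FBPA (40 nM reagent) was preincubated 10 min at RT with compound (up to 57.5 uM final), then substrate plus GAPDH/TPI/NAD/arsenate coupling system with diaphorase/resazurin was added; resorufin fluorescence (525/598 nm) was read after 20 min.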
# * = called active by the depositor; ? = inconclusive; / = no result given; ! = not confirmed by another sample; [ ] = another dose, or the depositor's remark. Compounds with a hit are over-represented: about 8.3% of the library has one in this group of screens. Unless noted, calls follow the shape of the dose curve; as a rule, active = well fitted curve in the direction sought with a large enough effect; inconclusive = small, poorly fitted or top-dose-only effect, or another doubt; inactive = no such curve, though single readings can be large; an effect the other way counts as inactive or inconclusive. % is scaled to controls: 0 for no effect and ±100 for the full control effect.
SMILES,HCMV inh,HCV inhibitor,FMDV antiviral,MARV entry inh,Lassa entry inh,FBPA Giardia inh
CCOc1ccccc1NC(=O)c1cnc2n(c1=O)CCS2,46,-6%,10%,27%,4%,0%
O=C(Nc1nccs1)c1cnccn1,29,13%,13%,5%,?,-20%
CCOc1ccc(-n2c(C)c(C(C)=O)c(C(C)=O)c2C)cc1,?,2%,-23%,-1%,1%,5%
COC(=O)C1=C(c2ccccc2OCc2ccccc2)C[C@@H]2CC[C@H]1N2C(=O)NC1CCN(Cc2ccccc2)CC1,-28,?,-12%,/,/,/
O=C(CN1CCC(c2nc3ccccc3s2)CC1)N1CCCCC1,-62*,?,-2%,/,/,7%
CNC(=O)c1sc(N2N=C3/C(=C\c4ccccc4)CCCC3C2c2ccccc2)nc1C (stereo unspecified),-28,?,32µM*,?,?,/
Nc1nc2c(s1)COc1ccccc1-2,-28,-8%,54%,/,/,-7%
Cc1c(Cl)cccc1NC(=O)Cn1c(=O)nc(-c2ccccc2)c2ccccc21,-87*,/,10µM*,/,-5%[46.1 µM],/
COc1cccc(NC(=O)Cn2cc(C(=O)C3CCCCC3)c3ccccc32)c1,-5,/,-14%,?,-3%[46.1 µM],/
CCn1c(=O)c(C(=O)NNC(=O)c2ccccc2Cl)c(O)c2ccccc21,?,14µM*,-23%,1%[46.1 µM],?,11%
COc1cc2ccccc2cc1C(=O)Nc1nccs1,212,11µM*,8%,/,/,13%
CCCCn1c(=O)c(C(=O)NCc2ccc(Cl)cc2)c(O)c2ccccc21,4,?,-23%,?,-25%[46.1 µM],9%
O=C(Nc1cccc(F)c1)N1CCCC2(CCN(C(=O)c3cnccn3)CC2)C1,/,/,-4%,/,/,3%
COc1ccc(S(=O)(=O)N(CC(=O)N2CCC(C)CC2)c2ccc(C)cc2)cc1,-6,/,58%,-5%[46.1 µM],7.1µM*,/
CN(C)CCCN(C(=O)c1ccco1)c1nc2ccc(F)cc2s1,54,?,-7%,/,/,0%
COC(=O)C1=C(C)N(Cc2ccccc2)C(=NCC(C)C)NC1c1cccc(C(F)(F)F)c1 (stereo unspecified),/,/,/,9%[14.2 µM],?,/
c1ccc2c(c1)OCCOCCOCCOCCOCCOc1ccccc1OCCOCCOCCO2,-98*,?,?,?,?,2%
O=C1S/C(=C\c2ccc(N3CCOCC3)o2)C(=O)N1c1ccccc1,45,32µM*,2%,?,18%,?
CN(C)c1ncc2nc(-c3ccc(F)cc3)c(=O)n(C[C@H]3CCCO3)c2n1,/,/,-5%,/,/,3%
O=C(Nc1cccc(-c2nc3ncccc3o2)c1)c1sc2cc(Cl)ccc2c1Cl,20,8.9µM*,51%,?,-16%,2%
COc1ccccc1C(=O)Nc1ccc(N2CCCCC2)cc1,-8,15%,5%,7.9µM*,?,-6%
COc1cccc(Cn2cccc(NC(=O)Nc3cccc(C#N)c3)c2=O)c1,-62*,?,-11%,/,/,-6%
Cc1cccc(NC(=O)Cn2c(=O)nc(-c3ccccc3)c3ccccc32)c1C,28,/,0%,/,?,/
COc1cc2c3cc1Oc1cc(ccc1O)C[C@@H]1c4c(cc(OC)c(O)c4Oc4cccc(c4)C[C@@H]3N(C)CC2)CC[N+]1(C)C,?,-4%,-18%,/,/,/
O=C(Nc1sc2c(c1C(=O)O)CCCC2)c1ccc(Cl)cc1,17,?,7%,6.3µM*,7.9µM*,?
CCN(CC)C(=O)c1ccc(NC(=O)c2ccc(N3CCCC3=O)cc2)cc1,9,5%,-3%,/,/,/
CCCCN(C)S(=O)(=O)c1ccc(C(=O)Nc2nnc(-c3cccs3)o2)cc1,/,/,/,/,/,-29%
Cc1cccc(C)c1OC(=O)CSc1nnc(CNC(=O)c2ccccc2)o1,4,/,0%,7%[46.1 µM],-14%[46.1 µM],/
CCCCn1c(SCC(=O)N(C)C2CCS(=O)(=O)C2)nc2cc(S(N)(=O)=O)ccc21 (stereo unspecified),-61*,8%,-14%,/,/,-2%
